In PubChem BioAssay (Tox21) one finds Potency data, which are given here for 40 compounds.

The source made the active and inactive calls. Entries that show only a call come without a potency. Calls come from the whole dose curve; as a rule, active = well fitted curve in the direction sought with a large enough effect in the repeat runs; inconclusive = weak or mixed curves; inactive = flat fitted curve, though single readings scatter. Non-standard residues stand in square brackets, D forms with d. Residues, ends and D or L forms follow the SMILES beside them. pGlu = O=C1CC[C@@H](C(=O)O)N1

A short description of the test: qHTS assay to test for compound auto fluorescence at 535 nm (green) in HepG2 cell free culture (AID 720686). To be noted: Cell-free medium, green autofluorescence 485/535 nm; series mostly up to 46 µM. The source says:
U.S. Tox21 Program National Center for Advancing Translational Sciences [NCATS] NIH Chemical Genomics Center [NCGC] U.S. Environmental Protection Agency [EPA] National Institutes of Environmental Health Sciences [NIEHS] National Toxicology Program [NTP] U.S. Food and Drug Administration [FDA] Tox21 Assay Overview: Compound auto fluorescence often interferes with screening of the compound library against various biological targets and signaling pathways. Some of these compounds may have fluorophoric properties. Such properties may interfere with the assay outputs resulting in false positives and/or negatives. To decrease such complications and ensure the compound activities are relevant in terms of biological response, the Tox21 10K compound library was screened for auto fluorescence. From the fluorophores used as reporter signals in our screening assays, the auto fluorescence equivalencies of compounds against three fluorophores have been evaluated: Triamterene, Fluorescein and Rose Bengal sodium for blue, green and red fluorescence, respectively. The fluorescence intensities were measured using Excitation/Emission wavelengths at 405/460nm, 485/535nm and 540/590nm for blue, green and red labels, respectively. This assay includes the green fluorescence data.
Tox21 Assay Protocol Summary: 5 uL of culture medium (MEM containing 10% FBS) per well was dispensed into black wall/clear bottom 1536-well plates using a Multidrop Combi Dispenser (ThermoFisher Scientific, Waltham, MA). After 23 nL compound or DMSO vehicle was transferred into assay plate by a pintool work station (Kalypsys, San Diego, CA), fluorescence intensities in the assay plates were measured by an Envision (PerkinElmer, Shelton, CT) plate reader using three labels for measuring blue, green and red fluorescence at […] 460, 535 and 590nm respectively.
In general terms: In qHTS, concentration-response curves come from the screen itself.
As for `CN1CCN(C2=Nc3ccccc3Cc3ccccc32)CC1`, the Potency result was “inactive”. `C=CCNC1=C2C[C@@H](C)C[C@H](OC)[C@H](O)[C@@H](C)/C=C(\C)[C@H](OC(N)=O)[C@@H](OC)/C=C\C=C(/C)C(=O)NC(=CC1=O)C2=O`: the Potency entry is “inactive”.

On to `N#Cc1ccc2c(c1)N(CCCN1CCC(O)CC1)c1ccccc1S2`, for which the Potency result is “inactive”. `CC(=O)N[C@@H]1C(O[C@H]2O[C@H](C(=O)O)C(O)[C@H](O)[C@H]2O)[C@H](O)[C@@H](CO)O[C@H]1O[C@@H]1C(C(=O)O)O[C@@H](O[C@H]2[C@H](O)[C@@H](CO)OC(O)[C@@H]2NC(C)=O)[C@H](O)[C@H]1O` (stereo not given in full): the Potency entry was “inactive”. For the compound `CN(C)CCOc1ccccc1Cc1ccccc1` (tested in a mixture with another compound), the Potency result was “inactive”. For `CCCCCCCCCCCCCCCCCCCCCC(=O)Nc1ccn([C@@H]2O[C@H](CO)[C@@H](O)[C@@H]2O)c(=O)n1` the value was “inactive”. For `CCN(CC)CCOC(=O)c1cccnc1` the value was “inactive”; for `CC[N+](C)(C)Cc1ccccc1Br`, “inactive”. Consider `Cc1ccc(S(=O)(=O)NC(=O)N[C@@H](C)Cc2ccccc2)cc1`, for which the Potency entry is “inactive”. Regarding `CN1C(=O)CN2CCc3ccccc3C2c2cc(Cl)ccc21` (stereo not given), the Potency result was “inactive”. For the compound `Cc1c(N)nc(C(CC(N)=O)NCC(N)C(N)=O)nc1C(=O)NC(C(=O)NC(C)C(O)C(C)C(=O)NC(C(=O)NCCc1nc(-c2nc(C(=O)NCCCN[C@@H](C)c3ccccc3)cs2)cs1)C(C)O)C(O[C@@H]1O[C@@H](CO)[C@@H](O)[C@H](O)[C@@H]1O[C@H]1O[C@H](CO)[C@@H](O)[C@H](OC(N)=O)[C@@H]1O)c1cnc[nH]1` (stereo not given in full), the Potency entry was “inactive”. Consider `CC(=O)N(CC(C)C(=O)O)c1c(I)cc(I)c(N)c1I` (stereo not given), for which the Potency result is “inactive”. On to `CN1CCN(CCCN2c3ccccc3Sc3ccccc32)CC1`, for which the Potency result was “inactive”. Take `NCCCC[C@H](NC(=O)[C@@H]1CCCN1C(=O)[C@@H]1CSSC[C@H](N)C(=O)N[C@@H](Cc2ccccc2)C(=O)N[C@@H](Cc2ccccc2)C(=O)N[C@@H](CCC(N)=O)C(=O)N[C@@H](CC(N)=O)C(=O)N1)C(=O)NCC(N)=O`: the Potency result was “inactive”.

Regarding `Clc1cc(Cl)c(OCC#CI)cc1Cl`, the Potency result is “inactive”. Consider `CC(C)=CCC/C(C)=C/C=C/C(C)=C/C=C/C(C)=C/C=C/C=C(C)/C=C/C=C(C)/C=C/C=C(\C)CCC=C(C)C`, for which the Potency result is “inactive”. For `CO[C@H]1[C@@H](O)[C@H](N)[C@@H](O[C@H]2O[C@H]([C@H](C)N)CC[C@H]2N)[C@H](O)[C@@H]1N(C)C(=O)CN` the value was “inactive”; for `CC(Oc1ccccc1)C(=O)N[C@@H]1C(=O)N2[C@@H]1SC(C)(C)[C@@H]2C(=O)O` (stereo not given in full), “inactive”. For `CCCCC(O)c1ccccc1` (stereo not given) the value was “inactive”; for `CCOc1ccc(N=Nc2ccc(N)cc2N)cc1`, “inactive”. `CCCCC(=O)OCC(=O)[C@]1(O)Cc2c(O)c3c(c(O)c2[C@@H](O[C@H]2C[C@H](NC(=O)C(F)(F)F)[C@H](O)[C@H](C)O2)C1)C(=O)c1c(OC)cccc1C3=O`: the Potency entry was “inactive”. For `O=C1/C(=C\c2cccs2)CCC/C1=C\c1cccs1` the value was “inactive”; for `CC1CCCC1`, “inactive”. Consider `O=C(Nc1ccc(Br)cc1)c1cc(Br)c(Br)s1`, for which the Potency result is “inactive”. For `CN1c2cc(O)c(N=NC(N)=O)cc2CC1S(=O)(=O)O` (stereo not given) the value was “inactive”; for `NNc1nnc(Cc2ccncc2)c2ccccc12`, “inactive”; for `CCCCC(=O)N(Cc1ccc(-c2ccccc2-c2nn[nH]n2)cc1)[C@@H](C(=O)O)C(C)C`, “inactive”. For `CCOC(=O)C1=C[C@@H](OC(CC)CC)[C@H](NC(C)=O)[C@@H](N)C1` the value was “inactive”. As for `CC(C)C[C@H](NC(=O)[C@@H](Cc1c[nH]c2ccccc12)NC(=O)[C@H](Cc1ccc(O)cc1)NC(=O)[C@H](CO)NC(=O)[C@H](Cc1c[nH]c2ccccc12)NC(=O)[C@H](Cc1cnc[nH]1)NC(=O)[C@@H]1CCC(=O)N1)C(=O)N[C@@H](CCCN=C(N)N)C(=O)N1CCC[C@@H]1C(=O)NCC(N)=O`, the Potency entry is “inactive”. In the case of `CCOC(=O)C1=C(COCCN)NC(C)=C(C(=O)OC)C1c1ccccc1Cl` (stereo not given), the Potency entry was “inactive”. As for `CC[C@H](C)[C@H](NC(=O)[C@H](Cc1ccccc1)NC(=O)[C@H](C)NC(=O)[C@H](CC(=O)O)NC(=O)[C@H](CCCCN)NC(=O)[C@H](CO)NC(=O)[C@@H]1CCCN1C(=O)[C@@H]1CCC(=O)N1)C(=O)NCC(=O)N[C@@H](CC(C)C)C(=O)N[C@@H](CCSC)C(N)=O` ([pGlu]PSKDAFIGLM-NH2), the Potency entry is “inactive”.

In the case of `CC1(C)C2CC[C@]3(C)[C@H](C(=O)C=C4[C@@H]5C[C@@](C)(C(=O)O)CC[C@]5(C)CC[C@]43C)[C@@]2(C)CC[C@@H]1O[C@H]1O[C@H](C(=O)O)[C@@H](O)[C@H](O)[C@H]1O[C@@H]1O[C@H](C(=O)O)[C@@H](O)[C@H](O)[C@H]1O` (stereo not given in full), the Potency entry is “inactive”. `NCCCNCCCCNC(=O)C(O)NC(=O)CCCCCCN=C(N)N` (stereo not given): the Potency entry is “inactive”.

As to `NC(=O)OC[C@@H]1[C@H](NC(=O)/C(=N\OCC(=O)O)c2csc(N)n2)C(=O)N1S(=O)(=O)O`, the Potency result was “inactive”.

`CC1CS(=O)(=O)CCN1/N=C/c1ccc([N+](=O)[O-])o1` (stereo not given): the Potency entry was “inactive”.

In the case of `CC(C)c1nc(N(C)S(C)(=O)=O)nc(-c2ccc(F)cc2)c1/C=C/C(O)CC(O)CC(=O)O` (stereo not given), the Potency entry was “inactive”. As for `C[C@H](N)C(=O)N[C@@H](C)P(=O)(O)O`, the Potency entry was “inactive”.

With `CC[C@@H](C(=O)[C@@H](C)[C@@H](O)[C@H](C)[C@@H]1O[C@@H]([C@@H](CC)C(=O)O)CC[C@@H]1C)[C@H]1O[C@]2(C=C[C@@H](O)[C@]3(CC[C@@](C)([C@H]4CC[C@](O)(CC)[C@H](C)O4)O3)O2)[C@H](C)C[C@@H]1C`, the Potency result was “inactive”.

In the case of `O=C1CCC(=O)N1CO`, the Potency entry is “inactive”.

Take `O=P(O)(O)OC(CO)CO`: the Potency entry was “inactive”.
